Bioassay records as filed in PubChem BioAssay.
The list is not random: actives were taken first. Their share in the collection is about 9.5%.
Pf growth 48h: P. falciparum growth inhibition at 48 hours (one generation); P. falciparum luciferase growth in erythrocytes, 48 h; Potency, µM (series often up to 28.7 µM), for the others: at the top dose activity change, negative = inhibition, most hits filed as inhibitors; hit rate 5.9% among 310,000; active = well fitted inhibition curve with a large enough effect; inconclusive = small, poorly fitted or top-dose-only effect, or another doubt; inactive = no such curve, though single readings can be large or run the other way; note: % is set by controls: 0 for no effect and ±100 for the full control effect
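Luminescence readout; reporter = integrated firefly luciferase in P. falciparum. RBC culture at 2% hematocrit, 0.1% parasitemia final, 37 C/5% CO2; decreased signal taken as growth inhibition.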
NS1 inh: blocks influenza NS1 protein function; Potency, µM (titrated, usually from 46.1 µM), without a hit: at the top dose activity, positive = more growth; hit rate 0.4% among 270,000; note: actives are rising curves; nearly all actives have a fitted effect of over 50% in size
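S. cerevisiae expressing influenza A NS1, grown in glucose, washed, then diluted 1:100 into pH 6.0 -URA galactose medium with 23 nl compound. Growth recovery read as OD600; NS1-free strain serves as control.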
Pf growth 96h: inhibits malaria parasite growth, 96 h | P. falciparum luciferase reporter growth, 96 h | Potency, µM (series often up to 28.7 µM), inactives show top-dose activity change, negative = inhibition, usual class: inhibitors | hit rate 6.9% among 320,000; active = well fitted inhibition curve with a large enough effect; inconclusive = small, poorly fitted or top-dose-only effect, or another doubt; inactive = no such curve, though single readings can be large or run the other way; note: % is set by controls: 0 for no effect and ±100 for the full control effect
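Two parasite generations (96 h, 37 C, 5% CO2) of compound exposure in infected erythrocytes (0.05% parasitemia, 2% hematocrit). Luciferase-reporter P. falciparum; decreased luminescence indicates inhibited growth, aimed at apicoplast-acting delayed death.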
RE007 growth inh: less growth of the S. pombe RE007 Vpr strain; Potency, µM (highest dose often 92.2 µM), for the others: at the highest dose activity change, negative = less growth, actives largely listed as inhibitors; S. pombe RE007 Vpr strain, BacTiter-Glo ATP luminescence, 24 h; hit rate 0.21% among 360,000; active = well fitted falling curve with a large enough effect; inconclusive = small, poorly fitted or top-dose-only effect; inactive = no such curve, though single readings can be large or run the other way; note: % is set by controls: 0 for no effect and ±100 for the full control effect; nearly all actives have a fitted effect of over 50% in size
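Fission yeast RE007 carrying one integrated HIV-1 vpr copy, seeded at OD 0.01 in PMG+AL medium with 23 nL pinned compound. Grown 24 h at 30 degrees; viability read by BacTiter-Glo luminescence after 5 min.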
SARS PLpro yeast: inhibitors of SARS-CoV papain-like protease in yeast; hit rate 0.19% among 330,000; S. cerevisiae expressing SARS-CoV PLpro, growth rescue; Potency, µM (titrated, usually from 32.9 µM), inactives show at the highest dose activity, positive = growth rescue, hits mostly activators; note: 0% is about no effect; nearly all actives have a fitted effect of over 55% in size
* = called active by the depositor; i = inactive; ? = inconclusive; nt = no result shown; [ ] = remark or other dose. Unless noted, calls come from the whole dose curve. Potency is the fitted concentration of half-maximal effect.

SMILES | Pf growth 48h | NS1 inh | Pf growth 96h | RE007 growth inh | SARS PLpro yeast
Cc1ccc(S(=O)(=O)N2CCN(c3ccnc4cc(Cl)ccc34)CC2)cc1 | 10.4µM* | -37.4% | ? | -0.8% | -0.5%
O=C(O)CCc1ccc(S(=O)(=O)Nc2ccccc2C(=O)NCCc2ccccc2)cc1 | 135.3% | 11.3% | 168.9% | -9.8% | -6.2%
CC1(Cc2ccc(OC(F)(F)F)cc2)C(=O)Nc2ccc(S(=O)(=O)NC3CCCCC3)cc21 (stereo unspecified) | nt | nt | nt | 6.7% | nt
Cc1ccc(C(C)C)c(Oc2cnccn2)c1 | 3.0% | -1.5% | 33.8% | 14.5% | 1.4%
O=C(COC(=O)c1ccc([N+](=O)[O-])s1)NCc1ccccc1 | 4.1% | -36.6% | ? | 6.0% | -99.1%
COc1cc(S(=O)(=O)NCc2ccccn2)ccc1Cl | 27.3% | 10.0% | 16.5% | 3.7% | -7.1%
O=C(CSc1nnc(Cc2cc(=O)[nH]c(=O)[nH]2)n1-c1ccccc1)N1CCCc2ccccc21 | -7.4% | 14.1% | -26.7% | 2.8% | -4.9%
COc1ccc2cc3cc(C(=O)NCc4cccs4)oc3nc2c1 | 5.86µM* | 2.2% | -6.5% | 20.9% | -10.8%
COC(=O)c1ccc(Cn2nnc3c(=O)[nH]c(C4CCCN(S(=O)(=O)c5ccccc5)C4)nc32)cc1 (stereo unspecified) | ? | 18.2% | 1.4% | 11.7% | -4.5%
CCn1cc(C(=O)O)c(=O)c2cc(F)c(N3CCN(C(=S)NC(=O)c4cccc(F)c4)CC3)cc21 | 10.4µM* | -3.3% | ? | 9.7% | 2.3%
O=C(Nc1ccccc1C(=O)NC(Cc1ccccc1)C(=O)NC1CCCCC1)c1ccccc1 (stereo unspecified) | 10.4µM* | 7.0% | ? | -6.6% | -6.4%
COc1ccc(Cl)cc1N1C(=NC(=O)C2CCCCC2)SC2CS(=O)(=O)CC21 (stereo unspecified) | 23.2% | -5.0% | 8.2% | -2.1% | 1.5%
CCCOc1ccc(C(=O)Nc2cc(S(=O)(=O)N3CCOCC3)ccc2N2CCN(CC)CC2)cc1OC | nt | nt | nt | 4.3% | nt
C[C@H](CO)N1C[C@H](C)[C@@H](CN(C)C(=O)Nc2ccc3c(c2)OCO3)Oc2ccc(NC(=O)Cn3cnnn3)cc2C1=O | nt | nt | nt | -6.9% | 0.3%
CCCc1nc2nc(C)c(NS(=O)(=O)c3ccc(Cl)cc3)c(=O)n2[nH]1 | 19.7% | 9.9% | 432.4% | -0.8% | -1.6%
Cc1ccc(C(=O)CCS(=O)(=O)c2ccc(Br)cc2)cc1 | -5.2% | 0.0% | 31.5% | 9.0% | 1.0%
Cc1ccc(-c2nnn(CC(=O)N(CC3CCCO3)C(C(=O)NCC3CCCO3)c3ccc(F)cc3)n2)o1 (stereo unspecified) | -25.2% | -0.4% | ? | 0.7% | 10.4%
CC1=C(C(=O)OC(C)C)C(c2ccc(C)o2)C(C(=O)OC(C)C)=C(C)N1 | 10.4µM* | 3.6% | ? | 0.3% | -0.5%
COc1cccc(COC(=O)c2ccc3c(=O)n4c(nc3c2)CCC4)c1OC | 13.1µM* | nt | ? | -6.2% | -2.1%
Cc1noc(C)c1COc1ccc(C(=O)OCC(=O)N2CC(=O)Nc3ccccc32)cc1 | 4.65µM* | -23.5% | ? | 12.0% | -18.6%
COC(=O)N/N=C/c1cn(CC(C)COc2ccccc2)c2ccccc12 (stereo unspecified) | -9.0% | 18.9% | 0.0% | 13.4% | -31.7%
C=CCn1c(SCC(=O)c2ccc(O)c(O)c2)nnc1-c1ccc(OC)cc1 | 2.62µM* | nt | ? | -1.8% | -1.0%
CCc1ccc(C(C(=O)NC(C)(C)CC)N(Cc2ccco2)C(=O)Cn2nnc3ccccc32)cc1 (stereo unspecified) | 11.7µM* | 6.3% | 16.1% | 14.5% | -11.1%
NC(=O)c1ccccc1NC(=O)c1ccccc1Cl | 2.8% | -4.8% | ? | 1.5% | 0.3%
CC(C)OCCCn1c(=O)c2ccccc2n2c(CCC(=O)O)nnc12 | nt | 2.4% | 1.65µM* | -6.1% | 3.1%
SMILES | Pf growth 48h | NS1 inh | Pf growth 96h | RE007 growth inh | SARS PLpro yeast
COc1cc(-c2nc3ccc(C)cn3c2Nc2ccc3c(c2)OCCO3)ccc1O | 11.7µM* | -25.4% | 13.1µM* | 4.2% | -1.9%
Cc1cccc(N2CCN(C3=NC(=O)C(Cc4ccccc4)S3)CC2)c1 (stereo unspecified) | -14.0% | -16.0% | 11.7µM* | 18.6% | -5.1%
O=C(Nc1nccs1)c1cc(-c2ccco2)nc2ccccc12 | 9.1% | 24.4% | 22.9% | -0.7% | 16.3%
O=C(Nc1cccnc1)c1ccc(Cl)c(Cl)c1 | ? | -48.5% | 6.57µM* | -14.1% | -11.0%
O=c1c(-c2ccc(Cl)cc2)coc2c(CN3CCCCC3)c(O)ccc12 | 2.94µM* | 17.2% | -25.6% | -7.9% | 5.9%
O=C1CN(S(=O)(=O)c2cc(C(F)(F)F)ccc2Cl)CCN1 | 9.7% | nt | -19.6% | -2.6% | 13.4%
O=C(O)/C=C\C=C/c1ccc2c(c1)OCO2 | nt | -4.1% | nt | nt | nt
CCCCCc1c(C)nc(N2CCc3ccccc32)[nH]c1=O | 9.28µM* | -7.1% | -17.3% | -11.2% | -13.0%
CC(C)NC(=S)N/N=C1\CCCCc2ccccc21 | ? | 1.4% | ? | -9.8% | ?
Nc1ncc2[nH]c(N)nc2n1 | nt | nt | nt | 100.6% | nt
CCCC[C@H](CN[C@@H](CNC)[C@H](C)CC)NCCC12CCC(CC1)C2 | ? | -16.4% | 2.62µM* | 5.7% | -1.3%
N#CC1(NC(=O)CN2C(=O)c3ccc([N+](=O)[O-])cc3C2=O)CCCCC1 | 14.5% | nt | 19.8% | 0.0% | -1.6%
O=C1CCCc2c1cc(C(=O)NCCCN1CCOCC1)c(=O)n2-c1ccc(Cl)cc1 | 3.0% | -7.9% | -15.8% | 4.3% | 3.2%
C#CCOCCOCCOCCNc1nc(N2CCN(C(=O)CCCCCCCCCCNC(=O)[C@H](CCCCN)n3cc(C)nn3)CC2)nc(N2CCN(C(=O)CCCCCCCCCCNC(=O)[C@@H]([C@H](C)CC)n3cc(CCCCCN)nn3)CC2)n1 | 3.29µM* | nt | 4.15µM* | nt | -3.9%
CCn1c(SCC(=O)Nc2ccc(C)cc2)nc2sc3c(c2c1=O)CCN(C)C3 | 3.7µM* | 10.4% | 0.37µM* | -2.9% | 0.6%
CCOC(=O)[C@H]1[C@H]2COc3ccc(Br)cc3[C@@H]2N2C(=O)CN(Cc3ccc(F)cc3)C(=O)[C@@]12C | 13.1µM* | nt | ? | 4.0% | -12.6%
OC(c1ccc(F)cc1)c1nc(-c2cccs2)cs1 (stereo unspecified) | nt | nt | nt | -6.9%[18.4 µM] | nt
O=C(c1ccc(N2CCN(C(=O)c3cccc(F)c3)CC2)cc1)c1cccc(F)c1 | 13.1µM* | -36.6% | ? | -8.0% | -1.1%
Cc1ccc(NC(=O)CN(C)C(=O)CSc2nccn2C)cc1 | nt | nt | nt | -11.6% | -0.4%
CC(NC(=O)c1ccco1)c1ccc(-n2ccnc2)cc1 (stereo unspecified) | 17.8% | nt | 17.4% | 5.8% | 1.8%
O=C(CN1CCN(S(=O)(=O)N2CCOCC2)CC1)Nc1cc(Cl)ccc1Cl | -20.6% | 0.4% | 24.1% | 10.2% | 0.2%
FC(F)Sc1ccc(-n2cc(-c3ccc(Cl)cc3)[n+]3c2CCC3)cc1 | 0.738µM* | 0.3% | ? | 0.9% | -0.9%
CCCSc1ccc([C@@H]2[C@@H]3C(=O)N(CC)C(=O)[C@@H]3[C@]3(C(=O)OC)CCCCN23)cc1OC | nt | nt | nt | 4.3% | -0.9%
